UBC13 inh: blocks human UBC13 polyubiquitin chain formation. TR-FRET. inhibition, % at 20 µM. 330,000 tested, 0.47% active; in the data active = inhibition above about 45%, passing the limit was not always enough
MEKK3 PB1 HTS: modulators (inhibitors or enhancers) of MEK5 binding to human MEKK3 PB1 domain; Q99759; bead-based flow cytometry, Alexa488-MEK5 binding to MEKK3; actives lie on both sides; 0 = blocked by unlabeled MEK5, 100 = vehicle; binding response (% of control), % at 10 µM; 290,000 tested, 1.4% active; AID 1529;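 active = binding response more than 3 SD above or below the average of its plate-row segment, actives on both sides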;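 note: Alexa488 bead fluorescence after subtracting the streptavidin-only scavenger bead signal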
MEKK2 WT-MEK5: raises or lowers MEK5 binding to wildtype human MEKK2 PB1 domain | 290,000 tested, 1.1% active | binding response (% of control), % at 10 µM | bead flow cytometry, Alexa488-MEK5 binding to MEKK2 WT; actives lie on both sides | Q9Y2U5 | AID 1531; in the data active = binding response below about 67% or above about 130%
MEKK2 mut-MEK5: signal of MEK5 binding to mutant human MEKK2 PB1 domain; percent response, % at 10 µM; bead flow cytometry, Alexa488-MEK5 binding to MEKK2 mutant; 290,000 tested, 0.35% active; AID 1530; in the data active = percent response above about 24%, passing the limit was not always enough
MEKK2wt confirm: raises or lowers MEK5 binding to wildtype human MEKK2, retest | 5,900 tested, 2.4% active | bead flow cytometry, Alexa488-MEK5 binding to MEKK2 WT; actives lie on both sides | AID 1892 | shares compounds with MEKK3 PB1 HTS | binding response (% of control), % at 10 µM; in the data active = binding response below about 16% or above about 210%; inactive = in between
MEKK2mut-MEK5: signal of MEK5 binding to mutant human MEKK2, retest; shares compounds with MEKK3 PB1 HTS; bead flow cytometry, Alexa488-MEK5 binding to MEKK2 mutant; percent response, % at 10 µM; 5,900 tested, 2% active; AID 1893; in the data active = percent response mostly above about 71%, no sharp cut-off; inactive = mostly below about 38%;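 note: higher means compound restores mutant binding toward wildtype level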
MEKK3-MEK5 inh: MEKK3-MEK5 PB1 inhibition, single concentration confirmation | shares compounds with MEKK3 PB1 HTS | bead flow cytometry, Alexa488-MEK5 binding to MEKK3; stronger effect = lower value | binding response (% of control), % at 10 µM | 5,900 tested, 1.8% active | AID 1894;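 active = binding response below 72% of control, or above a set upper limit, though filed actives all read lower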;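 note: 100% = DMSO only wells and 0% = binding blocked by excess unlabeled MEK5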
* marks the source's active call; other numbers are inactive results; x = no result given; [ ] = remark or other dose. This is a sample that favours compounds with a hit; in the whole collection about 2.3% have one here.

SMILES	UBC13 inh	MEKK3 PB1 HTS	MEKK2 WT-MEK5	MEKK2 mut-MEK5	MEKK2wt confirm	MEKK2mut-MEK5	MEKK3-MEK5 inh
COc1ccc(N(C(=O)CNC(=O)c2cccs2)C(C(=O)NCC2CCCO2)c2ccccc2)cc1 (configuration not stated)	-2	5.0*[inhibitor]	6.0*[inhibitor]	-19	105	4	104
CCN1C(=O)CSC1=Nc1ccccc1Cl	5	106	109	6	x	x	x
CC(C)(C)c1ncc(S(=O)(=O)c2ccc(C(F)(F)F)cn2)c(N)n1	0	93	97	-8	x	x	x
CCCCn1c(SCC(=O)Nc2cc(C)on2)nc2ccsc2c1=O	6	99	101	4	x	x	x
Fc1ccc(-[n+]2nc(Nc3ccccc3)sc2-c2c3ccccc3cc3ccccc23)cc1	-8	105	133	31*	172	50	105
CCOc1ccc(/C=N/n2c(C3CCCCC3)n[nH]c2=S)cc1	-9	104	100	-3	x	x	x
COc1ccccc1N1CCN(C2CCCN(C(=O)c3ccsc3)C2)CC1 (configuration not stated)	3	104	107	5	x	x	x
CCOC(=O)CSc1ncc(-c2ccc([N+](=O)[O-])cc2)[nH]1	-13	134*	105	1	98	2	103
O=C(COC(=O)COc1ccccc1)Nc1ccccc1OC(F)F	2	72*[inhibitor]	85	-14	105	5	101
CCOc1ccc(CNCCc2ccc(S(N)(=O)=O)cc2)cc1	7	97	91	-8	x	x	x
Cc1ccc(C)c(NC(=O)CN(C)C(=O)c2ccc3c(=O)n4c(nc3c2)CCC4)c1	5	x	x	x	x	x	x
Cc1ccc2nc(N(CCCN(C)C)C(=O)c3cc(-c4cccs4)nc4ccccc34)sc2c1	21	116	228*	73*	205	63	109
CCOC(=O)C1=C(C)Nc2ccccc2N=C1NC(=O)c1cccc(S(=O)(=O)N(C)C)c1	-9	3.0*[inhibitor]	3.0*[inhibitor]	-24	103	1	103
O=C(CC1C(=O)NCCN1CCCc1ccccc1)NCCc1ccccc1Cl (configuration not stated)	7	102	126	31*	146	21	103
COc1ccc(N(CC(=O)NCc2ccccc2)S(=O)(=O)c2c(C)n[nH]c2C)cc1	-3	99	99	-3	x	x	x
CCCc1cc2c(=O)c(-c3ccccn3)c(C)oc2cc1O	12	75*[inhibitor]	93	-12	103	-3	100
CCCCn1c(N)c(N(CCOC)C(=O)CSCc2cccc(C)c2)c(=O)[nH]c1=O	-4	x	x	x	x	x	x
COc1cc2c(cc1NC(=O)CCC(=O)O)oc1ccccc12	-7	101	106	0	x	x	x
COc1cccc(CNC(=O)c2cc(S(=O)(=O)N3CCCC3)cn2C)c1	-11	98	99	1	x	x	x
CCOc1ccccc1NC(=S)N1CCC(c2nc3ccccc3o2)CC1	5	113	96	-1	x	x	x
Cc1ccc(P(=O)(CSC(=N)N)c2ccc(C)cc2)cc1	19	133*	108	2	101	-7	100
O=S(=O)(Nc1ccc2c(c1)OCO2)c1ccc(Cl)cc1F	5	x	x	x	x	x	x
CCC(C)(C)c1ccc(OCCCC[n+]2cccc(C)c2)c(C(C)(C)CC)c1	x	107	191*	44	192	81*	111
O=C(NC12CC3CC(CC(C3)C1)C2)C1CC(=O)N(c2ccccc2)C1 (configuration not stated)	-2	107	100	25*	99	-3	99
COc1ccc(-c2n[nH]c(C)c2-c2cscn2)c(O)c1	6	133*	130	29	101	-12	98
O=C(C1CCN(c2ncnc3c2nc2n3CCCCC2)CC1)N1CCCCC1	27	99	105	4	x	x	x
CS(=O)(=O)c1ccc(CNC(=O)C2(C(F)(F)F)C/C(=C\Cc3ccccc3)CCCO2)cc1 (configuration not stated)	4	81*[inhibitor]	85	-7	102	5	104
Cc1ccc(NC(=O)c2cccs2)cc1	-2	98	95	-4	x	x	x
COc1ccc(OC)c(NC(=O)COC(=O)CCCN=C2NS(=O)(=O)c3ccccc32)c1	5	x	x	x	x	x	x

Assay outcomes as filed in PubChem BioAssay.
